NTR1 ag: agonists of human NTR1, primary screen, imaging, U2OS cells, beta-arrestin-GFP, high content; NTR1-U2OS beta-arrestin-GFP spot imaging, agonist mode; actives 0.17% (n = 330,000); Neurotensin receptor type 1 (Homo sapiens), P30989; activation, % at 20 µM;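 active = activation at or above 40% of the spot to cytoplasm intensity ratio, with at least 20 cells analyzed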
Target sequence (P30989 whole entry, looked up): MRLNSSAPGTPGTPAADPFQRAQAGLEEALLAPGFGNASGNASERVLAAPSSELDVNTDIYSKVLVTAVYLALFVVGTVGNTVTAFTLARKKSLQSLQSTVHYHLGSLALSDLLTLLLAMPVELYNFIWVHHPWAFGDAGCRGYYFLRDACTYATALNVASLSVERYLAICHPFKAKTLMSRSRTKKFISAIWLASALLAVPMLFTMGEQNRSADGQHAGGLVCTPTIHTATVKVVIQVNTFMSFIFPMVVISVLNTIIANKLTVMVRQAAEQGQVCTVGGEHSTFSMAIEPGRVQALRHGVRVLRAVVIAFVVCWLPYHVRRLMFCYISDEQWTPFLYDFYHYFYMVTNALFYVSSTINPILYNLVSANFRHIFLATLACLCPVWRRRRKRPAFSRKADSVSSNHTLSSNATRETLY
Beta apoptosis: inhibitors of cytokine-induced beta cell apoptosis, primary screen, luminescence; INS-1E cytokine-induced death, ATP luminescence, 48 h; percent of positive-control rescue, neutral wells zero; protection from apoptosis, % (test concentration not listed); actives 0.8% (n = 300,000);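 active = Every replicate reaches about 75%, or at least half do and their mean reaches it too, limit read from the data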;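 also: higher means more ATP so stronger rescue from cytokine killing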
697 NFkB inh: inhibitors of PMA/ionomycin-induced NF-kB reporter, 697 cells, primary screen, B-cell NF-kB inhibitor project, cell-based, luminescence, uHTS | actives 0.33% (n = 330,000) | AID 435022, 2010 | 697 B-cell NF-kB luciferase reporter, 16 h | inhibition, % at 4 µM; in the data active = inhibition above about 35%
Mdm2 MdmX PPI: inhibitors of human Mdm2-MdmX association, primary screen, cell-based, luminescence, split luciferase, SaOS-2, uHTS | Protein Mdm4 (Homo sapiens) + E3 ubiquitin-protein ligase Mdm2 (Homo sapiens), … | SaOS-2 split-luciferase Mdm2/MdmX complementation | inhibition, % at 8 µM | actives 3% (n = 330,000);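 active = inhibition of at least 50% at 8 µM in the primary screen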
Bfl-1 A1 inh: caspase 3/7 activation in MEF A1-2A-BIM cells, primary screen, A1 inhibitor project, cell-based, luminescence, HTS. Caspase-Glo 3/7 luminescence, 3 h; percent of clofoctol response, vehicle zero. caspase activation, % (test concentration not listed). actives 0.066% (n = 330,000);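 active = over half of replicate activation scores above 10%, or exactly half above 10 with the replicate mean above 10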
Jurkat NFkB inh: inhibitors of induced NF-kB luciferase reporter, primary screen, TCR NF-kB activation inhibitor project, cell-based, luminescence, uHTS. Jurkat, PMA/ionomycin-induced NF-kB luciferase reporter. inhibition, % at 4 µM. actives 0.53% (n = 330,000); in the data active = inhibition above about 50%
Jurkat NFkB conf: PMA/ionomycin-induced NF-kB reporter inhibitors, Jurkat retest, confirmation, T-cell NF-kB inhibitor project, cell-based, luminescence, single concentration; shares compounds with Jurkat NFkB inh; Jurkat NF-kB luciferase, 16 h; inhibition, % at 4 µM; actives 27% (n = 2,700);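 active = inhibition reaching about 45% at 4 µM in either replicate, limit read from the data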
Numbers stand for hits; . = inactive; / = not tested or not shown. Only some compounds are listed: those with a hit (about 3.8% of all), similar ones and a draw of the others.

SMILES	NTR1 ag	Beta apoptosis	697 NFkB inh	Mdm2 MdmX PPI	Bfl-1 A1 inh	Jurkat NFkB inh	Jurkat NFkB conf
C/C(=N/Nc1ncc(Br)cn1)c1ccc(Br)cc1	.	.	.	.	.	.	/
CN(N)c1ccc2c(C(F)(F)F)cc(C(F)(F)F)nc2n1	.	.	.	.	.	.	/
O=C(Nc1ccc(Cl)cc1)C1(S(=O)(=O)c2ccccc2)CC1	.	.	.	.	.	.	/
C/C(=N\NC(=O)Cc1c(Cl)cccc1Cl)c1cccnc1	.	.	.	.	.	.	/
COC(=O)Nc1nc2ccc(-c3n[nH]c(=O)c4ccccc34)cc2[nH]1	.	.	.	.	.	71	.
CCCCC1(CO)C(=O)N(c2ccccc2)N(c2ccccc2)C1=O	.	.	.	.	.	.	/
CCOc1ccc(NC(=O)c2ccc(F)cc2F)cc1	.	.	.	.	.	.	/
O=C(c1cc(-c2cccc(O)c2)on1)N1CCCCC1	.	.	.	.	.	.	.
CCC(C)Sc1ccc([C@@H]2[C@H]3C(=O)N(CC)C(=O)[C@H]3[C@]3(C(=O)OC)CCCN23)cc1OC (stereo not given in full)	.	.	.	.	.	.	/
O=C(N/N=C/c1ccc(F)cc1)c1ccccc1	.	.	.	.	.	.	/
CCOc1ccc(NS(=O)(=O)c2ccc(-c3ccc(=O)[nH]n3)o2)cc1	.	.	.	.	.	.	/
O=C(CN1C(=O)c2ccccc2C1=O)OCC(=O)c1ccccc1	.	.	.	.	.	.	/
COc1ccc(/C=C2/C(=O)OCc3cc(OC)c(OC)cc32)cc1	.	.	.	.	.	55.3	47.8
Cc1ccc(NC(=O)Nc2cccc(F)c2)nc1	.	.	.	.	.	.	/
CC(=O)c1cccc(N(CC(=O)NC2CCCCC2)C(=O)CCC(=O)Nc2nc(C)cs2)c1	.	.	.	.	.	.	/
Cc1ccc(O)c(N/C=C/C(=O)c2ccc(F)cc2)c1	.	.	.	.	.	85.2	.
O=C(NC1C=CS(=O)(=O)C1)c1sc2ccccc2c1Cl (stereo not given)	.	.	.	.	.	56	.
COc1cc(CCC(=O)Nc2nnc(C)s2)cc(OC)c1OC	.	/	.	.	.	52	.
CCC(CC)CN1C(N(C)C)=NC[C@@H]1CC(C)C	.	.	.	.	.	.	/
O=C(c1cc(-c2ccncc2)nc2ccccc12)N1CCN(c2ccccn2)CC1	.	.	.	.	.	57.2	.
CNC(=S)N(CCc1cccc(C)c1)Cc1cc2cc(OC)c(OC)cc2[nH]c1=O	.	.	.	.	.	.	/
COC(=O)c1ccccc1NC(=O)Cn1c(-c2nonc2N)nc2ccccc21	.	.	.	.	.	83	51
COCCn1c(=N)c(C(=O)NCCc2ccccc2)cc2c(=O)n3cccc(C)c3nc21	.	.	.	.	.	.	/
COc1ccc(N(CC(=O)Nc2cc(Cl)ccc2OC)S(=O)(=O)c2c(C)noc2C)cc1	.	.	.	.	.	69	.
CCOc1ccc(Nc2cc(C)nc(-n3nc(C)cc3C)n2)cc1	.	91.3	.	.	.	53.8	57.5
SMILES	NTR1 ag	Beta apoptosis	697 NFkB inh	Mdm2 MdmX PPI	Bfl-1 A1 inh	Jurkat NFkB inh	Jurkat NFkB conf
COc1ccccc1C/C(N)=N/OC(=O)c1ccc(C)c([N+](=O)[O-])c1	.	.	.	.	.	.	/
O=C(NCc1cccnc1)c1ccc(COc2ccccc2Cl)cc1	.	103	.	.	.	.	/
Cc1cc(C)n(-c2nc3c(c(=O)[nH]c(=O)n3C)n2CC(O)COc2ccc(Cl)cc2Cl)n1 (stereo not given)	.	.	.	.	.	51	.
CC(C)c1ccccc1NC(=O)CNCCOc1ccccc1F	.	.	.	.	.	.	/
CCCn1cc(S(=O)(=O)c2ccccc2)c(=O)c2cc(F)c(N3CCN(C)CC3)cc21	.	.	.	.	.	.	/
O=C(Nc1cccc(C(F)(F)F)c1)c1sc(Cl)nc1C(F)(F)F	.	.	.	.	.	97.5	70.8
O=C(Nc1cnc2sccn2c1=O)c1ccc(Cl)cc1Cl	.	.	.	.	.	.	.
COc1ccc(C(O)(CCN2CCCCC2)C2CCCCC2)cc1 (stereo not given)	.	.	.	.	.	.	/
O=C(COC(=O)c1ccc(OC(F)F)cc1)NCCC1=CCCCC1	.	.	.	.	.	.	/
CSc1ccccc1-c1nnc(-c2ccccc2)o1	.	.	.	.	.	.	.
O=C(Cn1c2ccccc2c(=O)c2ccccc21)N/N=C/c1ccc(N2CCCC2)c([N+](=O)[O-])c1	/	.	/	/	.	/	/
CC(=O)N1c2ccc(S(=O)(=O)N3CCCC3)cc2CC1C(=O)NCc1ccc(N(C)C)cc1 (stereo not given)	.	.	.	.	.	.	/
COC(=O)c1cc(Cl)c(NC(=O)/C=C/c2ccc(OC)cc2)cc1OC	.	.	.	.	.	51.4	.
Cc1ccc(S(=O)(=O)N2CCC(C(=O)NNC(=O)c3ccccc3O)CC2)cc1	.	/	.	.	.	.	/
Cc1cc(C)c2cc(CN(CCN3CCCC3)C(=O)Nc3ccc(F)cc3)c(=O)[nH]c2c1	.	.	.	.	.	.	/
N#CC(C(=O)OC1CCCCC1)c1nc2ccccc2nc1N1CCOCC1 (stereo not given)	.	.	.	.	.	.	/
COc1ccc(NC(=O)CN(C)C(=O)CCc2nc3cc(S(=O)(=O)N4CCOCC4)ccc3n2C)cc1	.	.	.	.	.	.	/
NC(N)=NC(N)=Nc1ccc2ccccc2c1	.	.	.	.	.	.	/
O=C(c1ccc(-c2ccccc2)cc1)c1ccccc1C(=O)N1CCOCC1	.	.	.	.	.	.	/
O=C(CSc1nnc(NC(=O)C2CCC2)s1)Nc1ccccc1Br	.	.	.	.	.	.	/
CCCCC(=O)NC(c1ccc(OC)c(OC)c1)c1c(O)ccc2ccccc12 (stereo not given)	.	.	.	.	.	.	/
Clc1ccccc1Nc1nnc(-c2ccncc2)s1	.	75	.	.	.	.	/
COc1ccc(Oc2nc(SC)nc3ccsc23)cc1	.	.	.	.	.	.	/
CCN(CC)CCn1c(=N)n(CC(O)COc2cccc(C)c2)c2ccccc21 (stereo not given)	.	.	.	.	.	.	/
